Screen size: about 5,500 compounds; about 2,000 (36%) were called active. Roughly 18% stayed inconclusive and do not appear here. No stated cut-off is given here; in the data, active means normalized growth mostly below about 0.91 (no sharp cut-off); inconclusive means no clear call, values can overlap the other calls; inactive means mostly above about 0.92. The list shows a part of the results.
Test: chemical genetic growth profiling, strain panel (AID 1159580);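 further: tested at 20 µM; growth read once vehicle control cultures reached saturation at 30 °C; 1 = growth at the plate median or of vehicle wells; lower values mean less growth of the strain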
Conditions: growth OD

Measured: normalized growth

C1CCN2CC3CC(CN4CCCCC34)C2C1 (centres undefined)
active: S. cerevisiae deletion strains, locus YLR418C, strain cdc73, hits give low values 0.811 | S. cerevisiae deletion strains, locus YNL307C, strain MCK1, hits give low values 0.294 | S. cerevisiae deletion strains, locus YPR163C, strain tif3, hits give low values 0.873 | S. cerevisiae deletion strains, strain wtn01, hits give low values 0.863
inactive: S. cerevisiae deletion strains, locus YJR043C, strain POL32, hits give low values 1.02 | S. cerevisiae deletion strains, locus YJR075W, strain HOC1, hits give low values 1.01 | S. cerevisiae deletion strains, locus YKL009W, strain mrt4, hits give low values 1.02 | S. cerevisiae deletion strains, locus YKL068W, hits give low values 1.01 | S. cerevisiae deletion strains, locus YKL085W, strain MDH1 (second series), hits give low values 1 | S. cerevisiae deletion strains, locus YKL085W, strain MDH1, hits give low values 1 | S. cerevisiae deletion strains, locus YKL160W, strain elf1, hits give low values 0.991 | S. cerevisiae deletion strains, locus YKL190W, strain CNB1, hits give low values 1 | S. cerevisiae deletion strains, locus YKR001C, strain vps1, hits give low values 0.964 | S. cerevisiae deletion strains, locus YKR026C, strain gcn3, hits give low values 1.02 | S. cerevisiae deletion strains, locus YKR091W, strain srl3, hits give low values 1.01 | S. cerevisiae deletion strains, locus YLL001W, strain dnm1, hits give low values 1.04 | S. cerevisiae deletion strains, locus YLL026W, hits give low values 1.01 | S. cerevisiae deletion strains, locus YLL041C, strain sdh2, hits give low values 1.02 | S. cerevisiae deletion strains, locus YLR027C, strain aat2, hits give low values 1.01 | S. cerevisiae deletion strains, locus YLR039C, strain RIC1, hits give low values 1.04 | S. cerevisiae deletion strains, locus YLR058C, strain SHM2, hits give low values 1.02 | S. cerevisiae deletion strains, locus YLR102C, strain apc9, hits give low values 1.01 | S. cerevisiae deletion strains, locus YLR221C, strain rsa3, hits give low values 1.01 | S. cerevisiae deletion strains, locus YLR258W, strain gsy2, hits give low values 1.02 | S. cerevisiae deletion strains, locus YLR262C, strain YPT6 (second series), hits give low values 1 | S. cerevisiae deletion strains, locus YLR262C, strain YPT6, hits give low values 1.01 | S. cerevisiae deletion strains, locus YLR268W, strain sec22, hits give low values 0.894 | S. cerevisiae deletion strains, locus YLR320W, strain mms22, hits give low values 1.03 | S. cerevisiae deletion strains, locus YLR330W, strain CHS5, hits give low values 1.01 | S. cerevisiae deletion strains, locus YLR342W, strain FKS1 (second series), hits give low values 1.03 | S. cerevisiae deletion strains, locus YLR342W, strain FKS1, hits give low values 1.02 | S. cerevisiae deletion strains, locus YLR357W, strain rsc2, hits give low values 1.04 | S. cerevisiae deletion strains, locus YLR370C, strain arc18, hits give low values 1.02 | S. cerevisiae deletion strains, locus YLR371W, strain rom2, hits give low values 0.967 | S. cerevisiae deletion strains, locus YLR384C, strain iki3, hits give low values 1.02 | S. cerevisiae deletion strains, locus YML016C, strain PPZ1, hits give low values 1.01 | S. cerevisiae deletion strains, locus YML032C, strain rad52, hits give low values 1.03 | S. cerevisiae deletion strains, locus YML120C, strain ndi1, hits give low values 1.01 | S. cerevisiae deletion strains, locus YML124C, strain tub3, hits give low values 1.01 | S. cerevisiae deletion strains, locus YMR058W, strain fet3, hits give low values 1.02 | S. cerevisiae deletion strains, locus YMR078C, strain ctf18, hits give low values 1.02 | S. cerevisiae deletion strains, locus YMR125W, strain sto1, hits give low values 1.06 | S. cerevisiae deletion strains, locus YMR129W, hits give low values 1.03 | S. cerevisiae deletion strains, locus YMR205C, strain PFK2, hits give low values 1.04 | S. cerevisiae deletion strains, locus YMR223W, strain ubp8, hits give low values 0.909 | S. cerevisiae deletion strains, locus YMR231W, strain pep5, hits give low values 1.02 | S. cerevisiae deletion strains, locus YMR263W, strain SAP30, hits give low values 0.997 | S. cerevisiae deletion strains, locus YMR307W, strain GAS1, hits give low values 1.02 | S. cerevisiae deletion strains, locus YNL067W, strain RPL9B, hits give low values 0.988 | S. cerevisiae deletion strains, locus YNL071W, strain lat1, hits give low values 1.02 | S. cerevisiae deletion strains, locus YNL128W, strain TEP1, hits give low values 1.01 | S. cerevisiae deletion strains, locus YNL153C, strain GIM3, hits give low values 0.986 | S. cerevisiae deletion strains, locus YNL209W, strain ssb2, hits give low values 1.02 | S. cerevisiae deletion strains, locus YNL233W, strain BNI4, hits give low values 0.998 | S. cerevisiae deletion strains, locus YNL248C, strain rpa49, hits give low values 1.02 | S. cerevisiae deletion strains, locus YNL250W, strain rad50, hits give low values 1.03 | S. cerevisiae deletion strains, locus YNL271C, strain bni1, hits give low values 1.01 | S. cerevisiae deletion strains, locus YNL298W, strain CLA4, hits give low values 1.01 | S. cerevisiae deletion strains, locus YNL322C, strain KRE1 (second series), hits give low values 1.01 | S. cerevisiae deletion strains, locus YNL322C, strain KRE1, hits give low values 1.01 | S. cerevisiae deletion strains, locus YNR049C, strain mso1, hits give low values 1.02 | S. cerevisiae deletion strains, locus YNR052C, strain pop2, hits give low values 1.02 | S. cerevisiae deletion strains, locus YOL006C, strain TOP1, hits give low values 1.03 | S. cerevisiae deletion strains, locus YOL012C, strain htz1 0.345 | S. cerevisiae deletion strains, locus YOL147C, strain pex11, hits give low values 1.01 | S. cerevisiae deletion strains, locus YOR001W, strain rrp6, hits give low values 1.01 | S. cerevisiae deletion strains, locus YOR061W, strain CKA2, hits give low values 1.01 | S. cerevisiae deletion strains, locus YOR069W, strain VPS5, hits give low values 1.01 | S. cerevisiae deletion strains, locus YOR070C, strain gyp1, hits give low values 1.02 | S. cerevisiae deletion strains, locus YOR080W, strain dia2, hits give low values 1.02 | S. cerevisiae deletion strains, locus YOR083W, strain WHI5, hits give low values 0.99 | S. cerevisiae deletion strains, locus YOR106W, strain vam3, hits give low values 1 | S. cerevisiae deletion strains, locus YOR136W, strain idh2, hits give low values 0.961 | S. cerevisiae deletion strains, locus YOR144C, strain elg1, hits give low values 1.01 | S. cerevisiae deletion strains, locus YOR184W, strain ser1, hits give low values 0.959 | S. cerevisiae deletion strains, locus YOR265W, strain rbl2, hits give low values 1.02 | S. cerevisiae deletion strains, locus YOR270C, strain vph1, hits give low values 1.03 | S. cerevisiae deletion strains, locus YOR290C, strain snf2, hits give low values 0.985 | S. cerevisiae deletion strains, locus YOR316C, strain cot1, hits give low values 1.01 | S. cerevisiae deletion strains, locus YPL051W, strain arl3, hits give low values 0.998 | S. cerevisiae deletion strains, locus YPL055C, strain LGE1, hits give low values 1 | S. cerevisiae deletion strains, locus YPL078C, strain atp4, hits give low values 1 | S. cerevisiae deletion strains, locus YPL106C, strain sse1, hits give low values 1.04 | S. cerevisiae deletion strains, locus YPL240C, strain hsp82, hits give low values 1.03 | S. cerevisiae deletion strains, locus YPL241C, strain CIN2, hits give low values 1.01 | S. cerevisiae deletion strains, locus YPR119W, strain clb2, hits give low values 1 | S. cerevisiae deletion strains, locus YPR141C, strain kar3, hits give low values 1.02 | S. cerevisiae deletion strains, locus YPR167C, strain met16, hits give low values 0.992 | S. cerevisiae strains, strain wild type, hits give low values 1.01

Reference: PubChem BioAssay AID1159580 (chemical genetic matrix, 2015)
